For part of these data: Potency and affinity values are given separately. Calls of active or inactive are those of the source. Unless noted, how the calls were made is not given here.
Legend:
[1] = antimalarial activity against Dd2 strain (AID 2302;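 active means growth inhibition above 50% at the single 2 µM test dose, taken to imply half-maximal potency below 2 µM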;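 further: 0% = DMSO untreated growth and 100% = chloroquine plus artemisinin killed control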); conditions: P. falciparum Dd2 in RBCs, LDH growth readout, 72 h; at 2 µM; hits give high values
[2] = HepG2 cytotoxicity, primary screen, cytotoxicity control for P. falciparum antimalarial project, cell-based, ATP luminescence (AID 2303;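 active means inhibition above 50%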;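 further: 0% = DMSO wells and 100% = digitonin-killed cells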); conditions: HepG2 viability, 24-48 h, at 10 µM, hits give high values
[3] = target: L-lactate dehydrogenase (Plasmodium falciparum (isolate CDC / Honduras)) (UniProt Q27743); assay: PfLDH activity inhibition – cell lysate, 3D7 strain, counter-screen for P. falciparum growth inhibition project (AID 2304);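 further: 0% = vehicle and 100% = reference inhibitor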; conditions: P. falciparum 3D7 crude extract, LDH APAD/NBT absorbance; at 2 µM; hits give high values
[4] = inhibition of 3D7 malaria parasite growth – strain 3D7 (AID 2306);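 further: 0% = DMSO wells and 100% = chloroquine plus artemisinin control wells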; conditions: P. falciparum 3D7 erythrocytic growth, LDH absorbance, 72 h; at 2 µM; hits give high values
[5] = target: Calcium-dependent protein kinase 1 (Plasmodium falciparum (isolate 3D7)) (UniProt P62344); assay: PfCDPK1 kinase inhibitors, biochemical, TCAMS library (AID 1159585; cut-off not given, nearly all actives have IC50 up to about 0.98 µM;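 further: inhibitors leave more ATP so luminescence rises with inhibition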); conditions: recombinant PfCDPK1, Kinase-Glo ATP depletion luminescence
[6] = target: Plasmodium falciparum protein kinase 6 (PK6, PF3D7_1337100) (UniProt Q8IDW1); assay: PfPK6 kinase inhibitors, biochemical, TCAMS library (AID 1159586); conditions: recombinant PfPK6, Kinase-Glo ATP depletion luminescence
[7] = target: Protein kinase 7 (PK7), Plasmodium falciparum 3D7 (PF3D7_0213400) (UniProt Q7YTF7); assay: inhibition of Plasmodium PK7 catalytic activity – biochemical, TCAMS antimalarial set, Kinase-Glo luminescence (AID 1159587); conditions: recombinant PfPK7, Kinase-Glo ATP depletion luminescence
[8] = target: Calcium-dependent protein kinase 4 (Plasmodium falciparum (isolate 3D7)) (UniProt Q8IBS5); assay: PfCDPK4 kinase inhibitors, biochemical, TCAMS library (AID 1159588; cut-off not given, nearly all actives have IC50 up to about 0.91 µM); conditions: recombinant PfCDPK4, Kinase-Glo ATP depletion luminescence
Calcium-dependent protein kinase 4 (Plasmodium falciparum (isolate 3D7)), sequence (Q8IBS5 whole entry, looked up): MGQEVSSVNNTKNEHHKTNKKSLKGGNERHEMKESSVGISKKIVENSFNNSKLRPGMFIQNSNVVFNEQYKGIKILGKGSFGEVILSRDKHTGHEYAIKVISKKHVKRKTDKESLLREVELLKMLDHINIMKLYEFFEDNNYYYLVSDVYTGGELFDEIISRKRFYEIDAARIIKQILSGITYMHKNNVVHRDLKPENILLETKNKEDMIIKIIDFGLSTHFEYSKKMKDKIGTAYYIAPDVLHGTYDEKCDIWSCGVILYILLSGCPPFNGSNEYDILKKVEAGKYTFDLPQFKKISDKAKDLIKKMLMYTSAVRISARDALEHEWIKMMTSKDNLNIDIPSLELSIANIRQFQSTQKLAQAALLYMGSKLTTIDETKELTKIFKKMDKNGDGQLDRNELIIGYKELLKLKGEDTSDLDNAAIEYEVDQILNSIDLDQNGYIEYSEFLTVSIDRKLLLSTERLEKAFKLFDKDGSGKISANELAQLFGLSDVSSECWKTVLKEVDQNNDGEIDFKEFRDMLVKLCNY

Calcium-dependent protein kinase 1 (Plasmodium falciparum (isolate 3D7)), sequence (P62344 whole entry, looked up): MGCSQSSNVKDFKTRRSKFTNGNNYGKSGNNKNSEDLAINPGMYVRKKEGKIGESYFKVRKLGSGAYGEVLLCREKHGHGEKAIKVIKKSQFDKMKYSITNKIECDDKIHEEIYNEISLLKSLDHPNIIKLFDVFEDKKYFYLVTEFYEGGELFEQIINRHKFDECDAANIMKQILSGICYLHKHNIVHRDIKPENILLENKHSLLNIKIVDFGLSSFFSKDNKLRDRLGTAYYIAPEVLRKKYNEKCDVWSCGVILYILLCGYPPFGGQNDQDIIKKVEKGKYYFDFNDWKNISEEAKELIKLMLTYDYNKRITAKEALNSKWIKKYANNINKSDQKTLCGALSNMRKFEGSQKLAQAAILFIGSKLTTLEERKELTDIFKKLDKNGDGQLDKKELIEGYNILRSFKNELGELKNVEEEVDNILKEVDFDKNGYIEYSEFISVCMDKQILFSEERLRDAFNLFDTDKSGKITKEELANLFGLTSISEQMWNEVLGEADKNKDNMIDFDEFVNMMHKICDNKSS
Plasmodium falciparum protein kinase 6 (PK6, PF3D7_1337100), sequence (Q8IDW1 1-305): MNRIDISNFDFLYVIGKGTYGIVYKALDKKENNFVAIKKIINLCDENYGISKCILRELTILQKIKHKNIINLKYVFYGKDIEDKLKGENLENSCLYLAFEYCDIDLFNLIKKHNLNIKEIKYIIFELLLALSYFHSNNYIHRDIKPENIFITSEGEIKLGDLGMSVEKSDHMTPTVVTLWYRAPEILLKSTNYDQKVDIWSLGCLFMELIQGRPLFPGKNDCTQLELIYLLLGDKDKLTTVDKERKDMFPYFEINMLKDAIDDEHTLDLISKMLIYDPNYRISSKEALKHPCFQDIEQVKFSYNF
Protein kinase 7 (PK7), Plasmodium falciparum 3D7 (PF3D7_0213400), sequence (Q7YTF7 1-343): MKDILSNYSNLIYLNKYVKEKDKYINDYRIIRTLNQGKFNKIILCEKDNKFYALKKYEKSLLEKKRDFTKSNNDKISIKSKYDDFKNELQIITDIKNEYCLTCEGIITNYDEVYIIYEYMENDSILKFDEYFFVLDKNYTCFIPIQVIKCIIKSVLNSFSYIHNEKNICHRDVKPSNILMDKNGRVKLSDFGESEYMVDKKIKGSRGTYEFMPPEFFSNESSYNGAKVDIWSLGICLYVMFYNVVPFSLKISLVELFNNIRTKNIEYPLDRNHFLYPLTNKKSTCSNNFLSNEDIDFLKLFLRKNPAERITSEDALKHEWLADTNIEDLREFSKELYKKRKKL
L-lactate dehydrogenase (Plasmodium falciparum (isolate CDC / Honduras)), sequence (Q27743 whole entry, looked up): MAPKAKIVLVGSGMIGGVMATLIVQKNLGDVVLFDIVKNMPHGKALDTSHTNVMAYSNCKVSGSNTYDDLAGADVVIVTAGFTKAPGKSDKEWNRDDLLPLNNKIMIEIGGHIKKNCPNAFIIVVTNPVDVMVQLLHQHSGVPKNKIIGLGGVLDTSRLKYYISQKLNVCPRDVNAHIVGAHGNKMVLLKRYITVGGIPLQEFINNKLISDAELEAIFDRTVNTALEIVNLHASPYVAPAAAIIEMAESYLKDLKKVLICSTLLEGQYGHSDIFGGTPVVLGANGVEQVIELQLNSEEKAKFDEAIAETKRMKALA

COc1ccc(N2C(=O)c3c(c4ccccc4n3C)C2c2ccccc2O)cc1 (configuration not stated)
active: growth inhibition [1] 91% | growth inhibition [4] 96%
inactive: inhibition [2] 32% | inhibition [3] 3% | outcome [5] | outcome [6] | outcome [7] | outcome [8]

Cc1cc(N[C@@H](Cc2ccccc2)C(=O)NCCOc2ccccc2)nc(NCC2CCCCC2)n1
inactive: inhibition [2] 30% | inhibition [3] -1% | outcome [5] | outcome [6] | outcome [7] | outcome [8]
active: growth inhibition [1] 75% | growth inhibition [4] 100%

Cc1cc(C)cc(OCC(O)CN(Cc2cc(Cl)cc(Cl)c2)C(=O)Nc2ccc([N+](=O)[O-])cc2)c1 (configuration not stated)
inactive: growth inhibition [1] 38% | inhibition [2] -3% | inhibition [3] 4% | outcome [5] | outcome [6] | outcome [7] | outcome [8]
active: growth inhibition [4] 95%

O=C(O[C@@H]1CN[C@H](C#Cc2cc3c(Nc4ccc5c(cnn5Cc5ccccc5)c4)ncnc3s2)C1)N1CCCC1
inactive: inhibition [2] 8% | inhibition [3] -1% | outcome [5] | outcome [6] | outcome [7] | outcome [8]
active: growth inhibition [1] 87% | growth inhibition [4] 99%

O=C(NC1CCN(Cc2ccc3c(c2)OCCO3)CC1)c1ccc(-c2cccc(Cl)c2)s1
active: growth inhibition [4] 93%
inactive: growth inhibition [1] 9% | inhibition [2] 46% | inhibition [3] -5% | outcome [5] | outcome [6] | outcome [7] | outcome [8]

CCOC(=O)c1ccc(NCc2ccccn2)cc1
active: growth inhibition [4] 99%
inactive: growth inhibition [1] -2% | inhibition [2] -3% | inhibition [3] -6% | outcome [5] | outcome [6] | outcome [7] | outcome [8]

CCc1c(CCNCCCCCCNCCc2ccc(OC)c(OC)c2C)ccc(OC)c1OC
inactive: growth inhibition [1] 1% | inhibition [2] 16% | inhibition [3] 5% | outcome [5] | outcome [6] | outcome [7] | outcome [8]
active: growth inhibition [4] 98%

Cc1ccc(Nc2nccc(NCC(O)c3cccc(F)c3)n2)cc1 (configuration not stated)
inactive: growth inhibition [1] 26% | inhibition [2] 24% | inhibition [3] -7% | outcome [5] | outcome [6] | outcome [7] | outcome [8]
active: growth inhibition [4] 95%

Nc1ccc(-c2ccc(NC(=O)Nc3cc(C(F)(F)F)ccc3F)cc2)cn1
inactive: growth inhibition [1] 39% | inhibition [2] -6% | inhibition [3] -9% | outcome [5] | outcome [6] | outcome [7] | outcome [8]
active: growth inhibition [4] 99%

CCc1cn2c3c(cc(C(=O)N[C@@H](Cc4cccc(F)c4)[C@H](O)CNC4CC4)cc13)N(C)S(=O)(=O)CC2
inactive: inhibition [2] 2% | inhibition [3] 1% | outcome [5] | outcome [6] | outcome [7] | outcome [8]
active: growth inhibition [1] 98% | growth inhibition [4] 98%

CCCc1ccc(-c2csc(NC(=O)c3ccc([N+](=O)[O-])o3)n2)cc1
inactive: growth inhibition [1] 13% | inhibition [3] 4% | outcome [5] | outcome [6] | outcome [7] | outcome [8]
active: inhibition [2] 72% | growth inhibition [4] 85%

CS(=O)(=O)c1ccc(CNCc2cccc(-c3cccc(-c4nc5ccc(C(F)(F)F)cc5[nH]4)c3)c2)cc1
inactive: inhibition [2] 5% | inhibition [3] 2% | outcome [5] | outcome [6] | outcome [7] | outcome [8]
active: growth inhibition [1] 96% | growth inhibition [4] 103%

CC(C)c1cn2c3c(cc(C(=O)N[C@@H](Cc4ccccc4)[C@H](O)CNC4CCOCC4)cc13)N(C)S(=O)(=O)CC2
inactive: inhibition [2] 9% | inhibition [3] -6% | outcome [5] | outcome [6] | outcome [7] | outcome [8]
active: growth inhibition [1] 99% | growth inhibition [4] 98%

Cc1cc(NN=Cc2cccc([N+](=O)[O-])c2)c2ccc(F)cc2n1
inactive: inhibition [2] -18% | inhibition [3] -8% | outcome [5] | outcome [6] | outcome [7] | outcome [8]
active: growth inhibition [1] 98% | growth inhibition [4] 101%

CC1CCCN(S(=O)(=O)c2cc(Br)cc3c2N(C(=O)C2CC2)CC3)C1 (configuration not stated)
inactive: inhibition [2] -14% | inhibition [3] -3% | outcome [5] | outcome [6] | outcome [7] | outcome [8]
active: growth inhibition [1] 70% | growth inhibition [4] 83%

O=C(N[C@H]1CCCC[C@H]1C(=O)O)c1ccccc1
active: growth inhibition [4] 95%
inactive: growth inhibition [1] 3% | inhibition [2] 7% | inhibition [3] -5% | outcome [5] | outcome [6] | outcome [7] | outcome [8]

CCc1cc(-c2onc(C)c2-c2cc3ccccc3o2)c(O)cc1OC
inactive: growth inhibition [1] 33% | inhibition [2] 48% | inhibition [3] -2% | outcome [5] | outcome [6] | outcome [7] | outcome [8]
active: growth inhibition [4] 95%

COc1c(Br)cc(Br)cc1C(C)=O
inactive: growth inhibition [1] -2% | inhibition [2] 3% | inhibition [3] 1% | outcome [5] | outcome [6] | outcome [7] | outcome [8]
active: growth inhibition [4] 95%

Fc1ccc(-c2cncc(-c3ccc(F)cc3)n2)cc1
inactive: inhibition [2] 7% | inhibition [3] 2% | outcome [5] | outcome [6] | outcome [7] | outcome [8]
active: growth inhibition [1] 94% | growth inhibition [4] 99%

COc1cccc(CNC[C@@H](O)[C@H](Cc2ccccc2)NC(=O)c2cc(N3CCCC3=O)c3[nH]cc(C(C)C)c3c2)c1
inactive: inhibition [2] 5% | inhibition [3] 3% | outcome [5] | outcome [6] | outcome [7] | outcome [8]
active: growth inhibition [1] 98% | growth inhibition [4] 96%

Cc1[nH]c(C)c(-c2ccc(-c3ccc(OCC(F)(F)F)cc3)nc2)c(=O)c1Cl
active: growth inhibition [1] 96% | growth inhibition [4] 94%
inactive: inhibition [2] 3% | inhibition [3] 4% | outcome [5] | outcome [6] | outcome [7] | outcome [8]

O=C(C=Cc1ccc(Cl)c(Cl)c1)NCCCCCN1CCC(c2[nH]nc3ccccc23)CC1
active: growth inhibition [4] 99%
inactive: growth inhibition [1] 29% | inhibition [2] 32% | inhibition [3] 0% | outcome [5] | outcome [6] | outcome [7] | outcome [8]

O=c1cc(NCCCNCc2cccc(SC(F)(F)F)c2)[nH]c2ccccc12
active: growth inhibition [1] 94% | growth inhibition [4] 100%
inactive: inhibition [2] -9% | inhibition [3] 6% | outcome [5] | outcome [6] | outcome [7] | outcome [8]

CN(Cc1ccccc1)C(=O)CCNS(=O)(=O)c1cc(Br)cnc1N
active: growth inhibition [1] 61% | growth inhibition [4] 91%
inactive: inhibition [2] -5% | inhibition [3] 4% | outcome [5] | outcome [6] | outcome [7] | outcome [8]

O=C(Nc1cccc(C(F)(F)F)c1)c1cccc(S(=O)(=O)NCC2CCCN(Cc3ccccc3)C2)c1 (configuration not stated)
active: growth inhibition [4] 94%
inactive: growth inhibition [1] 3% | inhibition [2] 17% | inhibition [3] 2% | outcome [5] | outcome [6] | outcome [7] | outcome [8]

N#CN1CC[C@H](CS(=O)(=O)c2cccc(Br)c2)C1
active: growth inhibition [1] 74% | growth inhibition [4] 88%
inactive: inhibition [2] 8% | inhibition [3] -2% | outcome [5] | outcome [6] | outcome [7] | outcome [8]

COc1ccc(-c2nc3cccnc3n2CC(=O)Nc2c(C)cc(C)cc2C)c(OC)c1
active: inhibition [2] 77% | growth inhibition [4] 91%
inactive: growth inhibition [1] 21% | inhibition [3] 1% | outcome [5] | outcome [6] | outcome [7] | outcome [8]

CC1CC(C)CN(CC(O)CNC(=O)Nc2ccc(Br)cc2)C1 (configuration not stated)
inactive: growth inhibition [1] 44% | inhibition [2] 13% | inhibition [3] 5% | outcome [5] | outcome [6] | outcome [7] | outcome [8]
active: growth inhibition [4] 94%

CN1CCC(N2CCN(CCOc3cc(NC(=O)/C=C/c4ccccc4Cl)ccc3Br)CC2)CC1
active: growth inhibition [1] 99% | growth inhibition [4] 101%
inactive: inhibition [2] 36% | inhibition [3] -1% | outcome [5] | outcome [6] | outcome [7] | outcome [8]

O=C(/C=C/c1ccc(Cl)c(Cl)c1)N1CCC(CCCN2CCC(c3c[nH]c4ccccc34)CC2)CC1
inactive: growth inhibition [1] 45% | inhibition [2] 44% | inhibition [3] -1% | outcome [5] | outcome [6] | outcome [7] | outcome [8]
active: growth inhibition [4] 101%

COc1ccc(NC(=O)C2c3ccccc3C(=O)N(C3CCCC3)C2c2cccs2)cc1OC (configuration not stated)
active: growth inhibition [1] 96% | growth inhibition [4] 90%
inactive: inhibition [2] -5% | inhibition [3] -2% | outcome [5] | outcome [6] | outcome [7] | outcome [8]

Cc1nc(Nc2ccc(C)c(Cl)c2)c2c(C)noc2n1
inactive: inhibition [2] 0% | inhibition [3] 0% | outcome [5] | outcome [6] | outcome [7] | outcome [8]
active: growth inhibition [1] 72% | growth inhibition [4] 94%

Fc1ccc(NC(=S)NN=Cc2ccccn2)cc1
inactive: inhibition [3] -1% | outcome [5] | outcome [6] | outcome [7] | outcome [8]
active: growth inhibition [1] 67% | inhibition [2] 56% | growth inhibition [4] 95%

CN1CCCN(Cc2cccc(-c3cccc(NC(=O)c4cccc(C#N)c4)c3)c2)CC1
inactive: growth inhibition [1] 33% | inhibition [2] 18% | inhibition [3] 2% | outcome [5] | outcome [6] | outcome [7] | outcome [8]
active: growth inhibition [4] 95%

CC(=O)c1ccc(-c2ccccc2)s1
inactive: growth inhibition [1] 2% | inhibition [2] -2% | inhibition [3] 8% | outcome [5] | outcome [6] | outcome [7] | outcome [8]
active: growth inhibition [4] 92%

O=C(N[C@@H](CC1CCCCC1)C(=O)NCc1cccc(C(F)(F)F)c1)c1ccc(O)c(-c2ccc(Cl)c(Cl)c2)c1
active: growth inhibition [1] 100% | growth inhibition [4] 98%
inactive: inhibition [2] -5% | inhibition [3] 5% | outcome [5] | outcome [6] | outcome [7] | outcome [8]

CN1CCC(C(=O)N(Cc2ccc(-c3ccc(CNCCc4ccc(S(C)(=O)=O)cc4)cn3)cc2)C2CCN(Cc3ccccc3)CC2)CC1
inactive: inhibition [2] 11% | inhibition [3] -5% | outcome [5] | outcome [6] | outcome [7] | outcome [8]
active: growth inhibition [1] 95% | growth inhibition [4] 102%

CN1CCN(CCc2ccc(N=Cc3c(=O)[nH]c4ccc5[nH]cccc5c34)cc2)CC1
active: growth inhibition [1] 98% | inhibition [2] 51% | growth inhibition [4] 102%
inactive: inhibition [3] 6% | outcome [5] | outcome [6] | outcome [7] | outcome [8]

O=C(/C=C/c1ccc(Cl)c(Cl)c1)NCCCCCN1CCC(NC(=O)Nc2ccc(C(F)(F)F)cc2)C1 (configuration not stated)
active: growth inhibition [4] 100%
inactive: growth inhibition [1] 6% | inhibition [2] 11% | inhibition [3] -2% | outcome [5] | outcome [6] | outcome [7] | outcome [8]

— PubChem BioAssay
